Assay outcomes as filed in PubChem.
Shown is part of a subset that was picked to be rich in hits.
DENV2 CPE – DENV2-induced cell death inhibition | CPE inhibition, % at 9.99 µM | DENV2-infected cells, cytopathic effect rescue, plate reader | 350,000 compounds, 1.7% hits; in the data active = CPE inhibition above about 20%, passing the limit was not always enough; inconclusive = no clear call, values can overlap the other calls; tested in BHK-21 cells;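 also: 0% = median of neutral control wells and 100% = median of positive control wells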
PglD DTNB – inhibitors of Campylobacter jejuni PglD acetyltransferase; purified PglD enzyme, DTNB colorimetric CoA detection; inhibition, % at 12.5 µM; 360,000 compounds, 0.098% hits; in the data active = inhibition above about 16%, passing the limit was not always enough; inconclusive = no clear call, values can overlap the other calls
Rtt109 HAT inh – blocks Candida albicans Rtt109/Vps75 acetyltransferase activity; Q5AAJ8; purified Rtt109/Vps75, ThioGlo CoA-SH fluorescence, 4 h; inhibition, % at 34.9 µM; 330,000 compounds, 0.16% hits; AID 540336;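 active = inhibition of at least 50% in every replicate; inconclusive = best replicate reaches 50% inhibition but some replicates fall short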
Target sequence (Q5AAJ8 whole entry, looked up): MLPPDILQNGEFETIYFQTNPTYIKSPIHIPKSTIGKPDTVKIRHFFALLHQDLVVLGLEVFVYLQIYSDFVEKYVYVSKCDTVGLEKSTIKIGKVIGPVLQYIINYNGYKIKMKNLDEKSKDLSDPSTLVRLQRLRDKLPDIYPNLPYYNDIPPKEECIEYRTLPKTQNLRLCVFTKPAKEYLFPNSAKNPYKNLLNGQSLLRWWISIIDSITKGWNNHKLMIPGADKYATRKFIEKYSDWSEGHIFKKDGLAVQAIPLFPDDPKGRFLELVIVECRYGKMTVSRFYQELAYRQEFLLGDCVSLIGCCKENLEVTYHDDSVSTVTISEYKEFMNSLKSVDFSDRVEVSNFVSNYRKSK
N-glyco inh – N-linked glycosylation inhibition. reporter increase, % at 12.5 µM. AID 588692. 360,000 compounds, 0.23% hits. D54 ERlucT glycosylation luciferase reporter, 24 h; percent of 100 nM tunicamycin response;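 active = mean luciferase reporter signal, scaled so untreated is 0 and the glycosylation-blocking control 100, at or above a set limit in every replicate; inconclusive = mean reaches the limit but not every replicate does; inactive = mean below the limit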;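 also: luciferase carries N-glycosylation sites so blocking glycosylation raises the light; 0% = median of neutral control wells and 100% = median of 100 nM tunicamycin wells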
* = called active by the depositor; u = inconclusive; x = no result given.

SMILES	DENV2 CPE	PglD DTNB	Rtt109 HAT inh	N-glyco inh
Cc1ccc(S(=O)(=O)N(C)C[C@@H]2Oc3ccc(NC(=O)Nc4ccc(F)cc4)cc3CC(=O)N([C@H](C)CO)C[C@H]2C)cc1	-6	2	x	x
CC(C)(C)CN1C(=O)C(=O)NC[C@@H]1CCCCN	136*	7	9	3
COc1ccc(NC(=O)Nc2ccc3c(c2)C(=O)N([C@H](C)CO)C[C@@H](C)[C@@H](CN(C)C(=O)Nc2ccc(OC)cc2)OCCCC[C@@H](C)O3)cc1	48*	x	x	x
C[C@@H]1CN([C@@H](C)CO)C(=O)c2cc(-c3ccc(C#N)cc3)cnc2O[C@@H]1CN(C)C(=O)CN(C)C	4	-4	x	x
COc1ccc(CN2C(=O)CCC2(C)c2nnnn2C2CCCCC2)cc1 (centres undefined)	3	x	x	x
CCn1c(SCC(=O)Nc2ccc(OC)c(OC)c2)nnc1-c1cccs1	x	1	1	-1
CO[C@H]1CN(C)C(=O)c2cc(NC(=O)c3ccc(Oc4ccccc4)cc3)ccc2OC[C@H](C)NC[C@@H]1C	0	-2	x	x
COc1ccc2c3c([nH]c2c1)[C@@H](CO)N(C(=O)Cc1ccccn1)CC31CCN(Cc2ccccn2)CC1	-4	x	x	x
COc1cc(CN2CCc3ccccc3C2)ccc1O	-5	x	-4	93*
CCCNC(=O)C[C@@H]1CC[C@@H]2[C@H](COc3ccc(NC(=O)c4ccccc4)cc3C(=O)N2C)O1	17	2	x	x
C/C=C/c1ccc([C@@H]2[C@H](CO)N(C(=O)CC3CC3)C23CN(S(C)(=O)=O)C3)cc1	9	x	x	x
COc1ccc(-c2ccccc2[C@@H]2[C@H](C#N)N(C(=O)C3CC3)[C@H]2CO)cc1	45*	x	x	x
COc1ccccc1S(=O)(=O)N1CC[C@@H]2[C@@H](CO)Nc3ccc(-c4ccccc4F)cc3[C@@H]21	-8	5	x	x
CC(=O)c1ccccc1OC(=O)c1ccc([N+](=O)[O-])o1	-3	3	58*	3
CCCCCOCC1CC(C/C(C)=N/NC(N)=S)C(=O)O1 (centres undefined)	-13	x	9	1
CCC(=O)N1C[C@H](C)[C@H](OC)CN(C)C(=O)c2ccc(NC(=O)NC(C)C)cc2OC[C@H]1C	70*	x	x	x
C[C@@H]1CN([C@H](C)CO)C(=O)c2cc(NC(=O)Nc3ccc4c(c3)OCO4)ccc2O[C@@H](C)CCCCO[C@H]1CN(C)C(=O)Cc1ccccc1	-4	5	x	x
C[C@@H]1CCCCO[C@@H](CN(C)S(=O)(=O)c2ccc(Cl)cc2)[C@H](C)CN([C@H](C)CO)C(=O)c2cc(NC(=O)C3CCCCC3)ccc2O1	16	2	x	x
Cc1cccc(NC(=S)NCC23C=CC(O2)C2C(=O)N(c4ccc(Cl)cc4)C(=O)C23)c1 (centres undefined)	x	x	12	1
O=C1CCCC/C=C\C[C@H](CC(=O)N(CCO)Cc2ccccc2)C(=O)N[C@@H](Cc2ccccc2)CO1	17	0	1	-1
COc1nc(=O)n(C2C=CC(=O)O2)cc1F (centres undefined)	2	-2	x	33*
OC[C@@H]1[C@H](c2ccc(-c3cccc(F)c3)cc2)[C@@H]2CN(CCC(F)(F)F)CCCCN12	41*	1	x	x
O=C(C[C@H]1C[C@@H]2c3cc(NS(=O)(=O)c4ccccc4)ccc3O[C@@H]2[C@H](CO)O1)N1CCCCC1	5	-1	x	x
NC(=O)CC(NC(=O)Cc1ccc(Cl)cc1)c1ccc(NCCOc2ccccc2)c([N+](=O)[O-])c1 (centres undefined)	5	-7	-7	4
CO[C@@H]1CN(C)C(=O)c2ccc(NC(=O)Nc3c(C)noc3C)cc2OC[C@H](C)N(CCC(F)(F)F)C[C@H]1C	37*	x	x	x
SMILES	DENV2 CPE	PglD DTNB	Rtt109 HAT inh	N-glyco inh
Cc1ccc(S(=O)(=O)N(C)C[C@H]2Oc3ccc(NC(=O)CCCN(C)C)cc3CC(=O)N([C@@H](C)CO)C[C@H]2C)cc1	43*	-2	x	x
Cc1c(C(=O)N2CCC[C@H]2CO)oc2c(F)cccc12	-7	-25	57*	2
CCC(=O)N1[C@@H](C#N)[C@H](c2ccccc2-c2ccccc2)[C@@H]1CO	47*	x	x	x
COc1ccccc1NC(=O)N1CC(=O)N2[C@@H](CO)[C@H](c3ccc(C#Cc4ccc(F)cc4)cc3)[C@@H]2C1	33*	x	x	x
CN(C)c1ccc(/C=C/c2ccc3ccccc3[n+]2C)cc1	x	-2	29	2
COc1ccc(NC(=O)N(C)C[C@@H]2Oc3c(NC(=O)CCCCCC(=O)Nc4ccccc4N)cccc3C(=O)N([C@H](C)CO)C[C@H]2C)cc1	-11	x	x	x
COc1ccc2c3c(n(C)c2c1)[C@H](CO)NCC31CN(C(=O)Nc2ccccc2F)C1	41*	x	x	x
ClC(CCN1CCN(Cc2ccccc2)CC1)c1ccccc1 (centres undefined)	31*	x	-1	2
O=C(NCc1ccccc1)c1ccc(C(=O)NCc2ccccc2)cc1	-2	x	0	-3
CN(C(=O)c1ccc(NC(=O)Cc2ccc(NC(=O)C3CCN(C(=O)C4CCCCC4)CC3)cc2)cc1)C1CCCC1	86*	1	15	0
COc1cccc(-c2ccc([C@H]3[C@@H](CO)N(C(C)=O)C34CN(C(C)=O)C4)cc2)c1	0	x	x	x
COC(=O)C1=C(C)N(Cc2ccco2)C(=O)N[C@@H]1c1ccco1	60*	-1	2	-2
Cc1c(Br)c([N+](=O)[O-])nn1C(C)C(=O)N1CCc2ccccc2C1 (centres undefined)	24*	0	-3	4
Cc1ccccc1NS(=O)(=O)c1ccc(S(=O)(=O)N2CCCC2)cc1	22*	-3	x	1
CC(C)NC(=O)Nc1cccc2c1O[C@@H](CN(C)S(=O)(=O)c1ccccc1)[C@H](C)CN([C@H](C)CO)C2=O	4	2	x	x
COC(=O)C1CCC(=S)N1C(=O)c1ccccc1 (centres undefined)	-3	4	3	4
Cc1cccc2cc(/C=C/C(=O)c3ccco3)c(Cl)nc12	2	3	x	31*
Cc1ccc(S(=O)(=O)Nc2ccc3c(c2)CC(=O)N([C@@H](C)CO)C[C@@H](C)[C@H](CN(C)S(=O)(=O)c2ccc(Cl)cc2)O3)cc1	49*	-2	x	x
COc1ccc(S(=O)(=O)N[C@@H]2C=C[C@H](CC(=O)N3CCc4ccccc4C3)O[C@H]2CO)cc1	4	-2	x	x
